Test results published in PubChem BioAssay (Tox21).
Records with an inconclusive call do not appear. The source made the active and inactive calls. Unless noted, the call rests on the fitted dose curve; in most records, active means well fitted curve in the direction sought with a large enough effect in the repeat runs; inconclusive means weak or mixed curves; inactive means no such curve, though single readings can be large; an effect the other way counts as inactive or inconclusive.

How the values were obtained:
[1] = qHTS assay for small molecule agonists of the p53 signaling pathway (AID 651631; calls by dose curve; further: nearly all actives have a fitted effect of over 15% in size)
In short: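 Testing took place in human colorectal HCT-116 cells with stable p53RE-driven beta-lactamase. After 16 h of compound exposure at 37 °C, a FRET substrate was added and fluorescence recorded 2 h later.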

[2] = qHTS assay for small molecules that induce genotoxicity in human embryonic kidney cells expressing luciferase-tagged ATAD5 (AID 651632); further: nearly all actives have a fitted effect of over 15% in size
In short: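 HEK293T cells carrying a luciferase reporter tagged to ATAD5 were exposed to compound or DMSO vehicle for 16 hr at 37C, 5% CO2. Amplite was added, and after 30 min at room temperature luciferase activity was read as a marker of ATAD5 induction.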

[3] = qHTS assay for small molecule agonists of the p53 signaling pathway - cell viability (AID 651633; calls by dose curve; further: series mostly up to about 83 µM; nearly all actives have a fitted effect of over 30% in size)
In short: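 p53RE-bla cells, seeded at 4,000 per well and rested 5 h at 37 C/5% CO2, received compounds in DMSO for 16 h at 37 C. CellTiter-Glo was then added, and luminescence was read after 30 min at room temperature to gauge cytotoxicity.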

[4] = qHTS assay for small molecules that induce genotoxicity in human embryonic kidney cells expressing luciferase-tagged ATAD5 - cell viability (AID 651634; calls by dose curve; further: nearly all actives have a fitted effect of over 25% in size)
In short: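 HEK293T cells expressing luciferase-tagged ATAD5 were exposed to compound or DMSO for 15.5 hr at 37C, 5% CO2. Viability was then read as live-cell protease activity by CellTiter-Fluor fluorescence after 30 min at 37C.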

[5] = qHTS assay for small molecule disruptors of the mitochondrial membrane potential - cell viability (AID 720634; calls by dose curve;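 further: human HepG2 liver cancer cells; series mostly up to about 83 µM; nearly all actives have a fitted effect of over 20% in size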)
In short: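 HepG2 cells seeded overnight at 37 C, then exposed to compound or DMSO for 1 hr at 37 C, 5% CO2. m-MPI dye added, then CellTiter-Glo for 30 min at room temperature; viability read as ATP luminescence.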

[6] = qHTS assay to test for compound auto fluorescence at 590 nm (red) in HepG2 cells (AID 720674)
In short: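 Intrinsic compound fluorescence in the red window (Ex/Em 540/590 nm) is measured in attached HepG2 cells exposed for 1 hr, DMSO vehicle as baseline, benchmarked to Rose Bengal sodium.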

[7] = qHTS assay to test for compound auto fluorescence at 460 nm (blue) in HEK293 cells (AID 720678)
In short: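 HEK293 cells (2,000 per well, medium with 10% dialyzed FBS) attached for 4-5 hr at 37C, then received compound and stood overnight at 37C, 5% CO2. Blue fluorescence was read at Ex/Em 405/460 nm and expressed relative to triamterene.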

[8] = qHTS assay to test for compound auto fluorescence at 590 nm (red) in HEK293 cells (AID 720679)
In short: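 HEK293 cells (2,000/well, medium with 10% dialyzed FBS) attached for 4-5 hr at 37C, received 23 nL compound and were incubated overnight at 37C, 5% CO2. Red fluorescence was then read at 540/590nm Ex/Em, referenced to Rose Bengal sodium.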

[9] = qHTS assay to test for compound auto fluorescence at 460 nm (blue) in HEK293 cell free culture (AID 720681)
In short: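 Test compounds were pinned into cell-free culture medium (DMEM with 10% FBS) and fluorescence was read directly at Ex/Em 405/460 nm. Signals were expressed as fluorescence equivalents of triamterene, with DMSO vehicle as control.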

[10] = qHTS assay to test for compound auto fluorescence at 535 nm (green) in HEK293 cell free culture (AID 720682)
In short: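 DMEM + 10% FBS, cell-free; cpd or DMSO pinned in; Ex485/Em535 read; output as fluorescein-equivalent signal.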

[11] = qHTS assay to test for compound auto fluorescence at 590 nm (red) in HEK293 cell free culture (AID 720683)
In short: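 Tox21 10K library compounds were pinned into cell-free DMEM with 10% FBS and fluorescence was read at excitation 540 nm. Activity is expressed as Rose Bengal sodium equivalency.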

[12] = qHTS assay to test for compound auto fluorescence at 590 nm (red) in HepG2 cell free culture (AID 720684)
In short: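 Red fluorescence (540 nm excitation, 590 nm emission) was measured after compound transfer into cell-free MEM supplemented with 10% FBS. Values are equivalencies against Rose Bengal sodium.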

[13] = qHTS assay to test for compound auto fluorescence at 460 nm (blue) in HepG2 cell free culture (AID 720685)
In short: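 Compound (23 nL) or DMSO pinned into cell-free MEM with 10% FBS; blue fluorescence read at 405/460 nm excitation/emission, expressed as auto-fluorescence equivalency to triamterene.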

[14] = qHTS assay to test for compound auto fluorescence at 535 nm (green) in HepG2 cell free culture (AID 720686)
[15] = qHTS assay to test for compound auto fluorescence at 460 nm (blue) in HepG2 cells (AID 720687)
In short: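 Cells (2,000/well in MEM with 10% FBS) attached overnight at 37 C, then were exposed to compound or DMSO for 1 hr at 37 C, 5% CO2. Fluorescence read at Ex/Em 405/460 nm, expressed as triamterene-equivalent signal.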

[16] = qHTS assay for small molecule disruptors of the mitochondrial membrane potential (AID 720635)
In short: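 HepG2 cells (2,000/well) attached overnight at 37C, then took compound for 1 hr at 37C, 5% CO2. Mito-MPS dye was added for 30 min; fluorescence was read at 490/535 nm (monomers) and 540/590 nm (aggregates).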

[17] = qHTS assay to test for compound auto fluorescence at 535 nm (green) in HepG2 cells (AID 720675)
[18] = molecular target: Glucocorticoid receptor (Homo sapiens) (UniProt P04150); assay: qHTS assay to identify small molecule agonists of the glucocorticoid receptor (GR) signaling pathway (AID 720691; active means well fitted activation curve with a large enough effect in the signal ratio in the repeat runs, not every such curve was filed as active; the % refers to the signal ratio)
Glucocorticoid receptor (Homo sapiens), sequence (P04150 whole entry, looked up): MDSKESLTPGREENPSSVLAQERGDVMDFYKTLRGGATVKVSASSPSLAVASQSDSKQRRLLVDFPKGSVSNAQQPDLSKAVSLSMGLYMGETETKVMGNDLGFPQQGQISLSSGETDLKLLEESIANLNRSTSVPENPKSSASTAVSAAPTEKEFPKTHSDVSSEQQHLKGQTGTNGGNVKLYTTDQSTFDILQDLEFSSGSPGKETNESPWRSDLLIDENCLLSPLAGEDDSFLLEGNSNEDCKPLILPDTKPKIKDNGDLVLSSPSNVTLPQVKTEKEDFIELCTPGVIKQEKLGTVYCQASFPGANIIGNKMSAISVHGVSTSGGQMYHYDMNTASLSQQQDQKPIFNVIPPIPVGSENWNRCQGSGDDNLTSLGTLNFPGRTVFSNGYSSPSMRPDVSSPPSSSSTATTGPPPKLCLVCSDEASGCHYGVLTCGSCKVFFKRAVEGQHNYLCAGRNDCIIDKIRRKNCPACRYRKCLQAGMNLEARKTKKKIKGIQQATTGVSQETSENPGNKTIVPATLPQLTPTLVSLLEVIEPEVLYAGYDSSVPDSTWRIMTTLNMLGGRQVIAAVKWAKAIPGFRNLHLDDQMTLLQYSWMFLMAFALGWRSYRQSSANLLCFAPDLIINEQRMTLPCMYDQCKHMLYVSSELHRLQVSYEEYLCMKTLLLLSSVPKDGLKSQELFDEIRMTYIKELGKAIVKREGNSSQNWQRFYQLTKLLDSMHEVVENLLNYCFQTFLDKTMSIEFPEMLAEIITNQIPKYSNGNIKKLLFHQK
In short: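 GR-bla HeLa cells (beta-lactamase reporter under glucocorticoid response element) were plated 4 h at 37 C/5% CO2, given compounds in DMSO, and incubated 18 h at 37 C. LiveBLAzer B/G FRET substrate was added for 2 h at room temperature, then fluorescence intensity read.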

[19] = molecular target: Glucocorticoid receptor (Homo sapiens) (UniProt P04150); assay: qHTS assay to identify small molecule antagonists of the glucocorticoid receptor (GR) signaling pathway (AID 720692; active means well fitted inhibition curve with a large enough effect in the signal ratio in the repeat runs, not every such curve was filed as active; the % refers to the signal ratio)
In short: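 GR-bla HeLa cells (beta-lactamase reporter under glucocorticoid response element) were pre-plated 4 h at 37 C, treated with compounds plus 5 nM dexamethasone (final) for 18 h, then read by LiveBLAzer B/G FRET fluorescence after 2 h.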

[20] = qHTS assay to test for compound auto fluorescence at 535 nm (green) in HEK293 cells (AID 720680)
On the % scale 0 is the no-effect control and ±100 the full control effect.

CN(C)c1cc(NC(=O)CNC(C)(C)C)c(O)c2c1C[C@H]1C[C@H]3[C@H](N(C)C)C(=O)C(C(N)=O)=C(O)[C@@]3(O)C(=O)C1=C2O
inactive: Potency [1] | Potency [2] | outcome [3] | outcome [4] | outcome [5] | outcome [6] | outcome [7] | outcome [8] | outcome [9] | outcome [10] | outcome [11] | outcome [12] | outcome [13] | outcome [14] | outcome [15]

CCCC(C)C(O)CC (configuration not stated)
inactive: Potency [1] | Potency [2] | outcome [3] | outcome [4] | Potency [16] | outcome [6] | outcome [17] | outcome [7] | outcome [8] | outcome [9] | outcome [10] | outcome [11] | outcome [12] | outcome [13] | outcome [14] | Potency [18] | outcome [19]

O=c1[nH]c(=O)c2cn[nH]c2[nH]1
inactive: Potency [1] | Potency [2] | outcome [3] | outcome [4] | outcome [6] | outcome [17] | outcome [7] | outcome [8] | outcome [20] | outcome [9] | outcome [10] | outcome [11] | outcome [12] | outcome [13] | outcome [14] | Potency [18] | outcome [19]

CC(=O)SC[C@@H](C)C(=O)N1CCC[C@H]1C(=O)N[C@@H](Cc1ccccc1)C(=O)O
inactive: Potency [1] | Potency [2] | outcome [3] | outcome [4] | outcome [5] | outcome [6] | outcome [17] | outcome [7] | outcome [8] | outcome [9] | outcome [10] | outcome [11] | outcome [12] | outcome [13] | outcome [14] | outcome [15]

CC12CCCC=C1C(=O)OC2=O (configuration not stated)
inactive: Potency [1] | Potency [2] | outcome [3] | outcome [4] | outcome [5] | outcome [6] | outcome [17] | outcome [8] | outcome [20] | outcome [9] | outcome [10] | outcome [12] | outcome [13] | outcome [14] | outcome [15]

O=C(O)Cc1ccccc1Oc1ccc(Cl)cc1Cl
inactive: Potency [1] | Potency [2] | outcome [3] | outcome [4] | Potency [16] | outcome [6] | outcome [8] | outcome [9] | outcome [10] | outcome [11] | outcome [12] | outcome [13] | outcome [14] | outcome [15] | Potency [18]

C[C@@H]1NC(=O)[C@@H](N)CNC(=O)[C@H](C2CCNC(N)=N2)NC(=O)/C(=C/NC(N)=O)NC(=O)[C@H](CNC(=O)C[C@@H](N)CCCN)NC1=O (some centres not stated)
inactive: Potency [1] | Potency [2] | outcome [3] | outcome [4] | Potency [16] | outcome [6] | outcome [17] | outcome [7] | outcome [8] | outcome [20] | outcome [9] | outcome [10] | outcome [11] | outcome [12] | outcome [13] | outcome [14] | outcome [15] | Potency [18] | outcome [19]

CN(C)CCCN(C)C
inactive: activation [1] 3.19% [at 8.3 µM] | activation [2] -0.426% [at 8.08 µM] | activity change, negative = cytotoxicity [3] 10.5% [at 8.08 µM] | activity, negative = cytotoxicity [4] 29.6% [at 8.08 µM] | activity change, negative = cytotoxicity [5] 7.6% [at 8.08 µM] | fluorescence, relative to Rose Bengal [6] -1.07% [at 3.72 µM] | fluorescence, % of fluorescein control [17] -0.223% [at 3.72 µM] | fluorescence, % of triamterene [7] -0.32% [at 3.72 µM] | fluorescence, % of fluorescent control [8] -0.954% [at 3.72 µM] | fluorescence, % of fluorescent control [9] -0.55% [at 3.72 µM] | activity change [10] -0.2% [at 3.72 µM] | fluorescence, % of fluorescent control [11] -0.816% [at 3.72 µM] | fluorescence, % of Rose Bengal [12] -0.0354% [at 3.72 µM] | fluorescence, % of fluorescent control [13] -0.358% [at 3.72 µM] | fluorescence, % of fluorescein control [14] -0.197% [at 3.72 µM] | fluorescence, % of fluorescent control [15] -0.76% [at 3.72 µM] | activation [18] -0.0659% [at 6.9 µM] | activity change, negative = inhibition [19] 10.4% [at 7.04 µM]
